Source: PubChem (National Center for Advancing Translational Sciences (NCATS))
BLM helicase inh = qHTS Assay for Inhibitors of Bloom's syndrome helicase (BLM) | RecQ-like DNA helicase BLM (Homo sapiens), P54132 | AID 2528, 2010 | Potency, µM (titrated, usually from 56.1 µM), without a hit: top-dose activity change, negative = inhibition, usual class: inhibitors | actives 0.2% (n = 350,000) | recombinant BLM DNA unwinding, fluorescence dequenching;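 further: plate controls were vehicle for no effect and no enzyme for full effect; nearly all actives have a fitted effect of over 35% in size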
RECQ1 inh-1 = qHTS Assay for Inhibitors of RecQ-Like Dna Helicase 1 (RECQ1). actives 0.54% (n = 240,000). RECQ1 DNA unwinding, red fluorescence kinetic read. Potency, µM (titrated, usually from 57.3 µM), for inactives: at the top dose activity, negative = inhibition, most hits filed as inhibitors;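 further: plate controls were vehicle for no effect and no enzyme for full effect; nearly all actives have a fitted effect of over 30% in size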
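50 nM RECQ1T1 preincubated 15 min with compound in Tris pH 8.0 buffer with MgCl2, DTT, Tween-20 and 2.5 ug/ml poly(dI-dC); started with 200 nM TAMRA/BHQ-2 forked duplex and 2 mM ATP. Unwinding read as fluorescence (525/598 nm), two reads 2 h apart.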
APE1 inh = qHTS Assay for Inhibitors of the Human Apurinic/apyrimidinic Endonuclease 1 (APE1); DNA repair nuclease/redox regulator APEX1 (Homo sapiens), P27695; recombinant APE1, TAMRA/BHQ-2 abasic DNA cleavage fluorescence; Potency, µM (doses to about 65.8 µM), without a hit: at the highest dose activity change, negative = inhibition, most hits filed as inhibitors; actives 0.35% (n = 350,000); AID 2517, 2012;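 further: plate controls were vehicle for no effect and reference inhibitor for full effect; nearly all actives have a fitted effect of over 55% in size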
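Kinetic fluorescence read (525 ex/598 em nm, three reads 60 s apart) of AP-site incision; signal = third minus first read. Enzyme 0.75 nM, dual-labelled THF duplex 50 nM, compound preincubation 15 min RT.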
TDP1 inh = qHTS Assay for Inhibitors of Tyrosyl-DNA Phosphodiesterase (TDP1); AID 485290, 2010; actives 0.28% (n = 350,000); Potency, µM (highest dose often 130 µM), for the others: at the top dose activity change, negative = inhibition, usual class: inhibitors; recombinant TDP1, AlphaScreen DNA substrate cleavage; Tyrosyl-DNA phosphodiesterase 1 (Homo sapiens), Q9NUW8; further: nearly all actives have a fitted effect of over 40% in size
Target sequence (Q9NUW8 whole entry, looked up): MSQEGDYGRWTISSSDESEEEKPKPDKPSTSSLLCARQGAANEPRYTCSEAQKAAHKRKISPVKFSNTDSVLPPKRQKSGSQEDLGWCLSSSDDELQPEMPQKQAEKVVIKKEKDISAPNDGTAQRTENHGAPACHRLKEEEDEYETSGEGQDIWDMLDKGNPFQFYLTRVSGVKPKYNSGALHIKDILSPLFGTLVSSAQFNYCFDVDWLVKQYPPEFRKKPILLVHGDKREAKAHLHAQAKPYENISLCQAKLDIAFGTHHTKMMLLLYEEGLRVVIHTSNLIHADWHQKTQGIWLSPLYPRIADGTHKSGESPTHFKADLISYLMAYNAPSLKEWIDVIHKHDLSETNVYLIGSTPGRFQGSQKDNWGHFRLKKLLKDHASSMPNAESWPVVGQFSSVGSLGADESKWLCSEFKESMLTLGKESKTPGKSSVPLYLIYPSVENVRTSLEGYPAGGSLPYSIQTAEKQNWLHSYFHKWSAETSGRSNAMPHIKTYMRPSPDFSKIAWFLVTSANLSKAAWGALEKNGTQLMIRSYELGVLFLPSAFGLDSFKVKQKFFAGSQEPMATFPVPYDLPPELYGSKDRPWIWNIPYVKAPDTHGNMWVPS
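Steps: enzyme plus compound, 15 min RT; add biotin/phosphotyrosine-FITC oligonucleotide (15 nM final), react 5 min; add donor/acceptor beads (10 ug/ml final), 10 min; read AlphaScreen. Tdp1 at 1 nM final.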
KAT2A inh = qHTS Assay for Inhibitors of GCN5L2. Histone acetyltransferase KAT2A (Homo sapiens), Q92830. GCN5L2 HAT assay, ThioGlo1 CoA-SH fluorescence. Potency, µM (titrated, usually from 58.9 µM), for the others: at the highest dose activity change, negative = inhibition, usual class: inhibitors. actives 0.21% (n = 390,000). AID 504327, 2011
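Enzyme at 20nM final was mixed with library compounds for 15 min at room temperature. Peptide H3(1-25) at 75uM, acetyl-CoA at 70uM and ThioGlo1 at 50uM were then added. Plates were read immediately and after 20 min (Ex340nm/Em540nm).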
RGS4 inhibitor = Inhibitors of Regulator of G Protein Signaling (RGS) 4: qHTS; Transcreener GDP fluorescence polarization, RGS4-accelerated GTP hydrolysis; Potency, µM (highest dose often 114 µM), for inactives: top-dose activity change, negative = inhibition, most hits filed as inhibitors; AID 504845, 2011; actives 0.039% (n = 390,000); Regulator of G-protein signaling 4 (Homo sapiens), P49798; further: nearly all actives have a fitted effect of over 75% in size
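MLSMR compounds (23 nl, pin-transferred) preincubated 10 min at room temperature with a 500nM (2x) first reagent, then RGS4 at 900nM (2x) plus Transcreener GDP mix added; fluorescence polarization (620/688 nm) read before and after 90 min at 30 °C.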
RECQ1 conf = Confirmation qHTS Assay for Inhibitors of RecQ-Like Dna Helicase 1 (RECQ1) | shares compounds with RECQ1 inh-1 | RECQ1 helicase DNA unwinding, fluorescence | Potency, µM (doses to about 229 µM), for inactives: at the highest dose activity change, negative = inhibition, usual class: inhibitors | actives 28% (n = 610) | AID 2708, 2010; further: nearly all actives have a fitted effect of over 45% in size
RECQ1 ADP FP = Counterscreen for RECQ1 Inhibitors: ADP Fluorescence Polarization Displacement Assay | shares compounds with RECQ1 inh-1 | ADP fluorescence polarization displacement counterscreen | Potency, µM (doses to about 228 µM), for the others: at the highest dose activity change, negative = inhibition, usual class: inhibitors | actives 27% (n = 530) | AID 2711, 2010; further: nearly all actives have a fitted effect of over 45% in size
RECQ1 inh-2 = Confirmation qHTS Assay for Inhibitors of RecQ-Like Dna Helicase 1 (RECQ1) - Round 2 Cherry Picks | shares compounds with RECQ1 inh-1 | recombinant RECQ1 DNA unwinding, red fluorescence | Potency, µM (titrated, usually from 119 µM), inactives show top-dose activity, negative = inhibition, hits mostly inhibitors | actives 15% (n = 1,100) | AID 504841, 2011; further: nearly all actives have a fitted effect of over 50% in size
* = called active by the depositor; i = inactive; ? = inconclusive; . = not tested or not shown; [ ] = remark or other dose. Shown are actives, neighbours in structure and some others; about 0.87% of the full set was active somewhere. The call rests on the fitted dose curve; in most records, active means well fitted curve in the direction sought with a large enough effect; inconclusive means small, poorly fitted or top-dose-only effect, or another doubt; inactive means no such curve, though single readings can be large; an effect the other way counts as inactive or inconclusive. Unless noted, on the % scale 0 is the no-effect control and ±100 the full control effect; potency means the concentration at half of the fitted maximal effect.

SMILES	BLM helicase inh	RECQ1 inh-1	APE1 inh	TDP1 inh	KAT2A inh	RGS4 inhibitor	RECQ1 inh-2	others
CCOc1cccc(NC(=O)/C(C#N)=C/c2cccnc2)c1	-7%	i	-5%	.	-28%	28%	.
CCOC(=O)Nc1ccc(OCc2nnc3c4ccccc4c(C)nn23)cc1	-4%	-7%	2%	1%	-1%	-11%	.
O=C(CSc1ccc(-c2ccco2)nn1)NCCc1ccccc1	-26%	40µM*	?	3%	-11%	-38%	-14%
Nc1c(C(=O)O)ccc2c1C(=O)c1ccccc1C2=O	-15%	?	?	8%	-13%	-22%	.
CN=Cc1nc(-c2ccccc2)oc1O	5%	1%	-5%	1%	-13%	?	.
C=C(NCc1ccccc1)c1ccccc1O	2%	.	.	4%	2%	.	.
O=C(c1ccc2ncsc2c1)N1CCCCC1	1%	.	37%	4%	-10%	-9%	.
O=C(N/N=C/c1ccc[nH]1)c1ccccc1O	-4%	3.5µM*	18%	0%	-1%	24%	.	RECQ1 conf=8%[114 µM];RECQ1 ADP FP=14%[91.9 µM]
COc1cccc(Nc2ncc3nc(-c4cc(F)cc(F)c4)c(=O)n(CCC#N)c3n2)c1	-5%	?	18%	.	-16%	.	?
Cc1nn(CC(=O)N2CCC(N3CCCCC3)CC2)c(=O)c2c1sc1ccccc12	-3%	.	-3%	3%	-2%	22%	.
O=C1CC(=O)CC(c2ccccc2Cl)C1	5%	?	-9%	-2%	-7%	-17%	-15%
COc1ccc(CN2C(=O)c3ccccc3C2C(=O)NC2CCCC(C)C2C)c(OC)c1 (stereo not drawn)	-9%	3.2µM*	1%	3%	-11%	-35%	-10%	RECQ1 conf=-6%[114 µM];RECQ1 ADP FP=19%[91.9 µM]
CNC(C)[C@@H]1CC[C@@H](N)[C@@H](O[C@H]2[C@H](O)[C@@H](O[C@H]3OC[C@](C)(O)[C@H](NC)[C@H]3O)[C@H](N)C[C@@H]2N)O1 (stereo partly drawn)	.	.	3%[21 µM]	.	.	.	.
CC1(C)CC2CC(C)(CN2S(=O)(=O)c2ccc(C(=O)Nc3cccc(S(=O)(=O)N4CCOCC4)c3)cc2)C1 (stereo not drawn)	-8%	-2%	-1%	-3%	-5%	19%	.	RECQ1 conf=-12%;RECQ1 ADP FP=1%
